This is a sample that favours compounds with a hit; in the whole collection about 11% have one here.
VACV mCherry inh = qHTS for Stage-Specific Inhibitors of Vaccinia Orthopoxvirus: mCherry Reporter Primary qHTS | Potency, µM (titrated, usually from 36.5 µM), for the others: at the highest dose activity change, negative = inhibition, usual class: inhibitors | Vaccinia virus mCherry reporter infection, fluorescence | 310,000 tested, 0.63% active; calls by dose curve; tested in A549 cells; note: % is set by controls: 0 for no effect and ±100 for the full control effect; nearly all actives have a fitted effect of over 35% in size
Pf growth 48h = Primary qHTS for delayed death inhibitors of the malarial parasite plastid, 48 hour incubation; AID 504832, 2011; P. falciparum luciferase growth in erythrocytes, 48 h; Potency, µM (series often up to 28.7 µM), inactives show top-dose activity change, negative = inhibition, most hits filed as inhibitors; 310,000 tested, 5.9% active; note: % is set by controls: 0 for no effect and ±100 for the full control effect
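Luciferase-expressing parasites in RBCs, 2% Hct / 0.1% parasitemia final; RPMI 1640 + 0.5% Albumax; 37 C, 5% CO2, one generation; luminescence read-out, lower signal = inhibition.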
Pf growth 96h = Primary qHTS for delayed death inhibitors of the malarial parasite plastid, 96 hour incubation; 320,000 tested, 6.9% active; P. falciparum luciferase reporter growth, 96 h; Potency, µM (top dose mostly 28.7 µM), for inactives: at the highest dose activity change, negative = inhibition, usual class: inhibitors; note: % is set by controls: 0 for no effect and ±100 for the full control effect
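Plates of compound plus infected erythrocytes (2% hematocrit, 0.05% parasitemia final) incubate 96 hours, 37 C, 5% CO2. Detection reagent added; reduced luminescence from the parasites' luciferase reporter flags inhibition.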
NS1 function inh = qHTS Assay for Inhibitors of Influenza NS1 Protein Function; 270,000 tested, 0.4% active; AID 2326, 2010; Potency, µM (doses to about 46.1 µM), inactives show at the highest dose activity, positive = more growth; calls by dose curve; note: actives are rising curves; nearly all actives have a fitted effect of over 50% in size
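S. cerevisiae expressing influenza A NS1, grown in glucose, washed, then diluted 1:100 into pH 6.0 -URA galactose medium with 23 nl compound. Growth recovery read as OD600; NS1-free strain serves as control.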
Vaccinia Venus = qHTS for Stage-Specific Inhibitors of Vaccinia Orthopoxvirus: Venus Reporter Primary qHTS; Vaccinia virus Venus reporter expression, fluorescence; Potency, µM (highest dose often 36.5 µM), for the others: at the highest dose activity change, negative = inhibition, most hits filed as inhibitors; 330,000 tested, 0.46% active; AID 720580, 2013; calls by dose curve; tested in A549 cells; note: % is set by controls: 0 for no effect and ±100 for the full control effect; nearly all actives have a fitted effect of over 30% in size
HCV inhibitor = qHTS Assay for Inhibitors of Hepatitis C Virus (HCV) | Huh7.5.1 HCVcc-Cre infection, luciferase reporter, 44 h | Potency, µM (top dose mostly 41.8 µM), without a hit: at the highest dose activity change, negative = inhibition, actives largely listed as inhibitors | 340,000 tested, 3.4% active | AID 651820, 2012; note: % is set by controls: 0 for no effect and ±100 for the full control effect
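1,000 cells/well; 4 h culture; + compound; + HCVcc-Cre (~0.5 moi); 44 h; luciferase substrate, RT 15 min; read 15 sec.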
An asterisk follows results filed as active; i = inactive; ? = inconclusive; nt = no result shown; [ ] = remark or other dose. Unless noted, calls come from the whole dose curve; as a rule, active = well fitted inhibition curve with a large enough effect; inconclusive = small, poorly fitted or top-dose-only effect, or another doubt; inactive = no such curve, though single readings can be large or run the other way. Potency is the fitted concentration of half-maximal effect.

SMILES | VACV mCherry inh | Pf growth 48h | Pf growth 96h | NS1 function inh | Vaccinia Venus | HCV inhibitor
COC(=O)C1=CN(c2ccc(F)cc2)C=C(C(=O)OC)C1c1ccc([N+](=O)[O-])cc1 | -23.3% | 7.38µM* | 9.28µM* | 12.8% | -14.3% | nt
O=C(Cn1nc(Cl)nc1Cl)c1ccccc1 | i | -3.7% | -3.4% | 3.7% | -7.1% | 6.5%
CCCCCCCCCC[n+]1cccc2c3ccccc3ccc21 | nt | 2.08µM* | ? | nt | nt | 3.98µM*
CC(C)N(C(=O)[C@H]1C[C@H](CC(=O)NCc2cccc(C(F)(F)F)c2)C(=O)N2CCc3c([nH]c4cc(CCC(=O)N(C)C)ccc34)[C@]12C)C(C)C | ? | nt | nt | nt | ? | -28.6%[8.37 µM]
CN(C)c1ccc(/C=C/c2ccc3ccccc3[n+]2[O-])cc1 | -8.2% | nt | nt | nt | i | nt
Cc1ccc(C(=O)CC2(O)C(=O)N(C)c3ccc(Br)cc32)c(C)c1 (stereo not drawn) | i | ? | ? | -30.8% | 3.0% | 5.4%
CC(C)NCC(O)c1ccc2ccccc2c1 (stereo not drawn) | -0.5% | 1.47µM* | 4.65µM* | nt | -11.7% | -20.3%
COC(CN(C(=O)CCl)C(C(=O)NC1CCCC(C)C1C)c1ccc(C)cc1)OC (stereo not drawn) | -22.4% | -15.3% | ? | -6.6% | -15.0% | ?
CO[C@H]1OC2O[C@@]3(C)CC[C@H]4[C@H](C)CC[C@@H]([C@H]1C)[C@@]24OO3 (stereo partly drawn) | nt | 0.0048µM* | 0.0048µM* | nt | nt | nt
Cc1c(OC(C)C(=O)NCCCN2CCCC2=O)ccc2c3c(c(=O)oc12)CCCC3 (stereo not drawn) | i | ? | -28.9% | -2.0% | -22.5% | -26.6%
COCCCNC(=O)CCc1c(C)nc2c(-c3ccc(F)cc3)c(C)nn2c1C | nt | ? | ? | -6.5% | nt | 3.5%
CCN(CC)CCC(c1ccc2c(c1)OCO2)c1c(O)cc(OC)cc1OC (stereo not drawn) | ? | 1.47µM* | 2.94µM* | -1.0% | -15.8% | -14.8%
CCCCc1nc(Cl)c(CO)n1Cc1ccc(-c2ccccc2-c2nnn[nH]2)cc1 | i | nt | nt | nt | -2.8% | -10.0%
CN(C)Cc1cc(C(C)(C)c2cc(CN(C)C)c(O)c(CN(C)C)c2)cc(CN(C)C)c1O | nt | 4.15µM* | nt | 2.7% | nt | 7.8%
c1ccc(Cn2c(CNc3nc4ccccc4n3CCN3CCCCC3)nc3ccccc32)cc1 | nt | 4.65µM* | -20.0% | -8.6% | -25.5% | 11.2µM*
Cc1ccc(S(=O)(=O)c2ccc(Cl)cc2)cc1S(=O)(=O)N1CCN(C)CC1 | nt | -15.3% | nt | -4.3% | nt | ?
Cc1cccc(C)c1OCC(=O)NNC(=S)NC(=O)C1CC1 | nt | ? | 10.4µM* | -119.1% | nt | ?
COc1ccc(C2CC(=O)Oc3c(C(CCN4CCCCC4)c4ccc(N(C)C)cc4)c(OC)cc(OC)c32)cc1 (stereo not drawn) | ? | ? | 9.28µM* | -30.7% | ? | -11.4%
O=C(/C=C/Sc1ccc(C(F)(F)F)cn1)c1ccccc1 | nt | ? | -13.4% | -2.8% | nt | 10µM*
O=C(NCCO)c1cc2c([nH]c3ccccc32)c(-c2ccccc2)n1 | ? | 4.7% | -9.7% | 8.2% | -16.1% | ?
CCN1C(c2ccc(F)cc2)=CS/C1=C(/C#N)c1nnc2n1-c1ccccc1SC2 | -13.1% | nt | nt | nt | -19.7% | nt
CC(=O)c1ccc(NC(=O)Nc2ccc(NS(=O)(=O)c3ccc(C)cc3)cc2)cc1 | ? | ? | 3.8% | 6.5% | ? | 11.2µM*
Cc1ccccc1NS(=O)(=O)c1cc(C(=O)Nc2cccnc2)ccc1C | -25.6% | ? | -13.0% | 1.1% | -14.1% | 31.6µM*
COc1ccc(OC)c(NC(=O)Cc2coc3ccc(C(C)C)cc23)c1 | -6.8% | nt | nt | nt | -9.3% | nt
CC1=NN(c2ccc(C)c(C)c2)C(=O)/C1=C\C=C\c1ccc([N+](=O)[O-])o1 | i | 0.5% | ? | nt | -2.1% | 11.2µM*
SMILES | VACV mCherry inh | Pf growth 48h | Pf growth 96h | NS1 function inh | Vaccinia Venus | HCV inhibitor
COc1cc(NC(=S)N2CCN(c3ccccn3)CC2)cc(OC)c1OC | -6.9% | 1.4% | -22.9%[5.75 µM] | -2.9% | -6.3% | -4.6%
CCCCOC(=O)CSc1nc(N)c(C#N)c(-c2ccc(OCC)cc2)c1C#N | -10.2% | 10.0% | 1.3%[5.75 µM] | -1.2% | -4.2% | 8.1%
CC1CCC(C(C)C)C(OC(=O)Cn2c(-c3ccc(Cl)cc3)[n+](C)c3ccccc32)C1 (stereo not drawn) | 2.2%[7.34 µM] | ? | ? | -1.5% | 10.7%[7.34 µM] | ?
CCCn1c(-c2cc(OC)c(OC)c(OC)c2)nc2c1c(=O)[nH]c(=O)n2Cc1ccccc1 | -16.0% | 9.28µM* | ? | 12.2% | -11.9% | ?
O=C1c2ccccc2-c2nnc(-c3ccccc3)cc21 | -7.4% | 2.62µM* | ? | -31.8% | 2.8% | 18.5%
O=C(Nc1ccncc1)Nc1ccccn1 | nt | -10.3% | 8.28µM* | -5.5% | -16.2% | 11.0%
Clc1cccc(-c2nc(-c3ccccn3)no2)c1 | -19.3% | -79.3% | 7.38µM* | -15.1% | -16.5% | -24.8%
O=C(NCc1cccc(Cl)c1)c1cc(COc2ccc3ncccc3c2)on1 | ? | 8.3% | ? | -4.2% | -22.2% | 6.31µM*
CCC(C)Nc1nc(C)nc2c1oc1ccccc12 (stereo not drawn) | nt | ? | ? | -7.0% | nt | ?
CCN1CCCC1CNC(=O)c1nn(-c2ccc(C)cc2)c(=O)c2c1c1ccccc1n2C (stereo not drawn) | nt | nt | nt | 19.1% | nt | nt
Cn1c(CN2CCCCC2)nc2cc(NC(=O)c3cccc(Br)c3)ccc21 | -4.6% | nt | 4.65µM* | 1.1% | ? | 5.62µM*
O=C(N/N=C/c1ccccc1Cl)C1CC1 | nt | 0.8% | 19.4% | -6.5% | nt | 9.0%
CN(c1ccc(C(=O)N/N=C/c2cccc([N+](=O)[O-])c2)cc1)S(=O)(=O)c1ccccc1 | -19.7% | 6.57µM* | ? | -0.3% | -14.4% | 12.6µM*
COCCn1ccc2c(OCC(=O)Nc3c(C)cc(C)cc3C)cccc2c1=O | i | nt | nt | nt | -7.7% | nt

Screening data deposited in PubChem by National Center for Advancing Translational Sciences (NCATS).
